Of roughly 7,900 targets only a part is listed; those with a hit were picked by preference. About 0.6% of all pairs of compound and target were hits.
Tests used:
Test in all cases: log2 fold change, soluble protein after heating vs DMSO (PISA); higher = thermal stabilisation; K562 cells, 10 uM, 30 min; active = over 0.2 and 3.5 SD of the protein, either way, in both replicates (recomputed)
[1] = compound: C#Cc1cccc(Nc2ncnc3cc(OCCOC)c(OCCOC)cc23)c1 [erlotinib]
How it was run: (§1)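 Soluble protein was quantified by TMTpro 16plex LC-MS/MS after channel sums were equalised. It was obtained as the supernatant after 21,000xg for 90 min from pooled aliquots of K562 cells (2×10^6 cells/mL, 10 μM compound, 30 min) heated for 3 min across 48°C-58°C and extracted in PBS with 0.5% NP-40 at 4°C. Thermal stability values are relative to control samples and come from duplicates. They are given as log2 fold changes.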

[2] = compound: C/C(=N\NC(=O)C1=CC(=CC=C1)S(=O)(=O)N2CCOCC2)/C3=C(C=CC(=C3)Cl)O
How it was run: as §1

[3] = compound: C1=CC(=C(C=C1Cl)C2=NC3=NC=CN=C3C(=N2)NC4=CC=NC=C4)F
How it was run: as §1

[4] = compound: C1=CC(=CC=C1C2=NC3=C(N2)C=C(C=C3)C(=O)N)OC4=CC=C(C=C4)Cl
How it was run: as §1

[5] = compound: C1=CC2=C(C=CC(=C2)/C=C\3/C(=O)NC(=NCC4=CC=CS4)S3)N=C1
How it was run: as §1

[6] = compound: C1=CC2=NC=CN=C2C=C1/C=C/3\C(=O)NC(=O)S3
How it was run: as §1

[7] = compound: C1=CC=C(C=C1)C2=NC(=C(N2)C3=CC=NC=C3)C4=CC(=C(C=C4)Cl)O
How it was run: as §1

[8] = compound: C1=CC=C2C(=C1)C3=NNC4=CC=CC(=C43)C2=O
How it was run: as §1

[9] = compound: C1CCN(C1)C(=O)NC2=CC=CC(=C2)NC3=NC=C(C(=N3)NCCC4=CN=CN4)Br
How it was run: as §1

[10] = compound: C1CN(CCC1(CC2=CC=C(C=C2)Cl)N)C3=NC=NC4=C3C=CN4
How it was run: as §1

Sequence of UniProt Q13356 (Q13356 whole entry, looked up): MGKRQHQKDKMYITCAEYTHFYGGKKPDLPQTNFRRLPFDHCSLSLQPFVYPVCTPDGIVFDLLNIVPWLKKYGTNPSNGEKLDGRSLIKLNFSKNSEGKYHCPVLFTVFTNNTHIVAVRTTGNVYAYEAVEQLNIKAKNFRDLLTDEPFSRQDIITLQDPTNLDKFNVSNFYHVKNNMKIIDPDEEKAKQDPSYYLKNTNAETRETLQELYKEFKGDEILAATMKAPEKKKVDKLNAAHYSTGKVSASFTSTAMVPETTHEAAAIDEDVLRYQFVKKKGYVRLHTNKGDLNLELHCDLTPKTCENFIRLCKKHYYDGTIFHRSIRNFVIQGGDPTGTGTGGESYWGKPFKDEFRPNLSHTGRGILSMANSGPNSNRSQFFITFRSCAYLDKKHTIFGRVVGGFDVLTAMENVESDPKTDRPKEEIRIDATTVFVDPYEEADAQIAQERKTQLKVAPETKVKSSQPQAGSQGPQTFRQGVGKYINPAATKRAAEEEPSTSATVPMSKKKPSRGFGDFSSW
Sequence of UniProt Q96PU8 (Q96PU8 whole entry, looked up): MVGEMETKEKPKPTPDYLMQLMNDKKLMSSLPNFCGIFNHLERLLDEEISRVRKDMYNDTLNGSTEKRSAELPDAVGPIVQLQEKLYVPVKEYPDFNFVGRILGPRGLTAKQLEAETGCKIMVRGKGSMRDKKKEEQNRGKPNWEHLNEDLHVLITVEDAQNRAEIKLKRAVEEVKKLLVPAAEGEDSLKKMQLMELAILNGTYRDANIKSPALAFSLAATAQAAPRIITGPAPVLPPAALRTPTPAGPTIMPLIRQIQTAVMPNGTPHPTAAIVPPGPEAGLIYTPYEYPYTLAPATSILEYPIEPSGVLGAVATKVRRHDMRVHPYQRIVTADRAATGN
Sequence of UniProt Q05209 (Q05209 whole entry, looked up): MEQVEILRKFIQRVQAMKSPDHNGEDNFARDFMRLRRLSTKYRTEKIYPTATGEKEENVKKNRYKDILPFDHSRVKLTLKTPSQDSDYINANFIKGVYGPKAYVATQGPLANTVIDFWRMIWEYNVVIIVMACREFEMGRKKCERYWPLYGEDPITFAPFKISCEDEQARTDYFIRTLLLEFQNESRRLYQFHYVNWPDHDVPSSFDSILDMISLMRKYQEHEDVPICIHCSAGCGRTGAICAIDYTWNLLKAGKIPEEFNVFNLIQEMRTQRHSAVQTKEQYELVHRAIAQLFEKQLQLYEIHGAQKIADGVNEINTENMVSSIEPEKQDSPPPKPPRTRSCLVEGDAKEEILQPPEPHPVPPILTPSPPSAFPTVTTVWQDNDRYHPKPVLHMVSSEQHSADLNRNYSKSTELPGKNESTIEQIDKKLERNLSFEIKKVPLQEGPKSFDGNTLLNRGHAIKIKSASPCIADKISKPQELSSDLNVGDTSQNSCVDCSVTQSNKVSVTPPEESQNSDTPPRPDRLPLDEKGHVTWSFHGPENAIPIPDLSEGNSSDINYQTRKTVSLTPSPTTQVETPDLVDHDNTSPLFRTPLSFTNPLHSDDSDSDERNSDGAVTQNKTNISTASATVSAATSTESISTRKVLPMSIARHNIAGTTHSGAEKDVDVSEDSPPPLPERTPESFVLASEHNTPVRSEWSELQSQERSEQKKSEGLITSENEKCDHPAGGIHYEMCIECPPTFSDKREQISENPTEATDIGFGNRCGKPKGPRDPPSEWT
Sequence of UniProt P49642 (P49642 whole entry, looked up): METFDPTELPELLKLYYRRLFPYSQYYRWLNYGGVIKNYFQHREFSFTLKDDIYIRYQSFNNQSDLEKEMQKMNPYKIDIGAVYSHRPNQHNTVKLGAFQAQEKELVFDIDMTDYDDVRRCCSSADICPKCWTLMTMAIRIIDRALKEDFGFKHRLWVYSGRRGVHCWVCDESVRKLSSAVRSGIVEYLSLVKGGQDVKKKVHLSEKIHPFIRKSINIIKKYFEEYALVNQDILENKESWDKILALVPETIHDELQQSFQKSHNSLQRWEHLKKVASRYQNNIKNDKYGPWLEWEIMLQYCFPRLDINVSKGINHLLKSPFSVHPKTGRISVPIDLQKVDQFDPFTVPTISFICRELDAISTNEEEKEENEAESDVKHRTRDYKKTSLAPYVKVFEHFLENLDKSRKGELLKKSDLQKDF
Sequence of UniProt Q8N5Y8 (Q8N5Y8 whole entry, looked up): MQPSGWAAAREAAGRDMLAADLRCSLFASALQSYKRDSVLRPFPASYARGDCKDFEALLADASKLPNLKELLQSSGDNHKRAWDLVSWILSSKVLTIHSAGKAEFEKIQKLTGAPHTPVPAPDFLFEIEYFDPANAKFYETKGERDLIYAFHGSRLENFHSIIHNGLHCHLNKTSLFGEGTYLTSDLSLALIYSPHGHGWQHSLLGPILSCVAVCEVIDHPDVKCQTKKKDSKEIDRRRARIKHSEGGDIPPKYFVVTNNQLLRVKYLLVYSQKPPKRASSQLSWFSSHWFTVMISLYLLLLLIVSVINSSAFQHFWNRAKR
Sequence of UniProt Q9NR22 (Q9NR22 whole entry, looked up): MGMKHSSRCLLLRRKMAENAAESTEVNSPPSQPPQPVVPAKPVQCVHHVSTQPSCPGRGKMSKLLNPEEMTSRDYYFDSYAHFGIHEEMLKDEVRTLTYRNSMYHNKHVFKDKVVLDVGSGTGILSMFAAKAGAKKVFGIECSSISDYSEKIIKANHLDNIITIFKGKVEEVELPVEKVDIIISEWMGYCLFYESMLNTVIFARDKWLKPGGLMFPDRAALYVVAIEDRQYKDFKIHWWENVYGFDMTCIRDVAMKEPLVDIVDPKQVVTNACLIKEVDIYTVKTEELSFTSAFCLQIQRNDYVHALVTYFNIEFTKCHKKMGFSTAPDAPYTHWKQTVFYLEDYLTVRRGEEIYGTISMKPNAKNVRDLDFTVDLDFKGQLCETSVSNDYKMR
Sequence of UniProt P53801 (P53801 whole entry, looked up): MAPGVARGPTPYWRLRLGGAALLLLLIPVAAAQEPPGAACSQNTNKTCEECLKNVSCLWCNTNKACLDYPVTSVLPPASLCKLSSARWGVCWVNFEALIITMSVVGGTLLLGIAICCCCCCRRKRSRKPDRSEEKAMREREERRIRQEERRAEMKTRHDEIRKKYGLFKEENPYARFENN
Sequence of UniProt P05423 (P05423 whole entry, looked up): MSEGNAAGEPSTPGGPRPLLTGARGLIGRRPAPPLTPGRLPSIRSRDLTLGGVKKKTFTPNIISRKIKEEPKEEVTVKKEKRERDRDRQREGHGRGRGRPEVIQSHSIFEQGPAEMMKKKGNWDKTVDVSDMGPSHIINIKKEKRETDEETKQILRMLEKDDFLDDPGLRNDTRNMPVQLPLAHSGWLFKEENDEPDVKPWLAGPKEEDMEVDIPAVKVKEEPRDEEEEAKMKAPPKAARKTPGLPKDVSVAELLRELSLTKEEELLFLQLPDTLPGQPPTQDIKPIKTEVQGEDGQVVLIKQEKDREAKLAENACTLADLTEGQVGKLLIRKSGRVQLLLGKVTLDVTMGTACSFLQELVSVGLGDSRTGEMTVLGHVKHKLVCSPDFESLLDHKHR
Sequence of UniProt O60678 (O60678 whole entry, looked up): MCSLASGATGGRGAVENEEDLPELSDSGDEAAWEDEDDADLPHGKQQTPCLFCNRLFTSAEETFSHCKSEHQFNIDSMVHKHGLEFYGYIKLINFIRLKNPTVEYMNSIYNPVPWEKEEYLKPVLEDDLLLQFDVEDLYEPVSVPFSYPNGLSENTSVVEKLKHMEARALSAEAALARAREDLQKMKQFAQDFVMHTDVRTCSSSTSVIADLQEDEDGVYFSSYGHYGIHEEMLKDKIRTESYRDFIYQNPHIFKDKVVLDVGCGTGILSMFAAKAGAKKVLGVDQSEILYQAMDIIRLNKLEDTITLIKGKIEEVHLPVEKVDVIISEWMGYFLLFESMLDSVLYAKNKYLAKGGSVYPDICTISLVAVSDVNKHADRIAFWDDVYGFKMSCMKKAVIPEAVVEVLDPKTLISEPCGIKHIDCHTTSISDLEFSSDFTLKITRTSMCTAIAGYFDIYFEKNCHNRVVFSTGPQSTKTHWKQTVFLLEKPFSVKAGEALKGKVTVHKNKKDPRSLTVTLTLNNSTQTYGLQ
Sequence of UniProt O14974 (O14974 whole entry, looked up): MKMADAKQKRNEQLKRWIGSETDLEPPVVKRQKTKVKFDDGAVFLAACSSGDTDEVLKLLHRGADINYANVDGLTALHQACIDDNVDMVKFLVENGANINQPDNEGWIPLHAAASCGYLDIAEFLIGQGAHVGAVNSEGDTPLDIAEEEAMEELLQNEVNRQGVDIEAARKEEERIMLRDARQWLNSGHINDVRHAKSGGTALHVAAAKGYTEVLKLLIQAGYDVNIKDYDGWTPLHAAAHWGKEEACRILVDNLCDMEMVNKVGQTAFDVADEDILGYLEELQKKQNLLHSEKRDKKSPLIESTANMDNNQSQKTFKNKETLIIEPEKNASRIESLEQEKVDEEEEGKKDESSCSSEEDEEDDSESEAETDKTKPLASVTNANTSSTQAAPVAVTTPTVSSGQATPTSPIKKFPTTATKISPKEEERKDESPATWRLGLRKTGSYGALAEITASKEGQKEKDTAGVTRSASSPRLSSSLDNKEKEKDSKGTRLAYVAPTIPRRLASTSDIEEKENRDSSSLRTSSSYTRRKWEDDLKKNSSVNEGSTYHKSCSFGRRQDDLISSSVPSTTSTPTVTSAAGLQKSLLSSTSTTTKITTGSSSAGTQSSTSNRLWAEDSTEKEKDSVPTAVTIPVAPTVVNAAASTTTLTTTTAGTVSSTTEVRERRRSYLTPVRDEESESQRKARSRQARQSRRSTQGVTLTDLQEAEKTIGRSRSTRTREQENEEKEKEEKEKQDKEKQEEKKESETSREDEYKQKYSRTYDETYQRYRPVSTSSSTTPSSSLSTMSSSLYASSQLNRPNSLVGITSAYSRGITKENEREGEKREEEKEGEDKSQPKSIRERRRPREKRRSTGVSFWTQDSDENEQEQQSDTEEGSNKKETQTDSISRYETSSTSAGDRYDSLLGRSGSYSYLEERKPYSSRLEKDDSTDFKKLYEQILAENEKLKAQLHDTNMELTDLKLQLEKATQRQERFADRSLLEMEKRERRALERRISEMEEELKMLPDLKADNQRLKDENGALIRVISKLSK

Row | Target | log2 fold change [1] | log2 fold change [2] | log2 fold change [3] | log2 fold change [4] | log2 fold change [5] | log2 fold change [6] | log2 fold change [7] | log2 fold change [8] | log2 fold change [9] | log2 fold change [10]
1 | PELO (UniProt Q9BRX2) | 0.153 (inactive) | 0.017 (inactive) | -0.108 (inactive) | 0.074 (inactive) | 0.105 (inactive) | -0.104 (inactive) | 0.079 (inactive) | 0.021 (inactive) | -0.097 (inactive) | -0.058 (inactive)
2 | PRMT3 (UniProt O60678) | -0.056 (inactive) | 0.147 (inactive) | 0.03 (inactive) | 0.027 (inactive) | 0.066 (inactive) | 0.011 (inactive) | 0.028 (inactive) | -0.003 (inactive) | -0.01 (inactive) | -0.089 (inactive)
3 | PLCG1 isoform 2 (UniProt P19174) | 0.052 (inactive) | -0.054 (inactive) | -0.09 (inactive) | 0.067 (inactive) | 0.119 (inactive) | 0.029 (inactive) | 0.006 (inactive) | 0.017 (inactive) | 0.052 (inactive) | -0.06 (inactive)
4 | PPT1 (UniProt P50897) | 0.01 (inactive) | -0.011 (inactive) | 0.018 (inactive) | -0.003 (inactive) | 0.04 (inactive) | 0.007 (inactive) | 0.01 (inactive) | 0.024 (inactive) | 0.036 (inactive) | -0.009 (inactive)
5 | PSMD9 (UniProt O00233) | 0.015 (inactive) | 0.015 (inactive) | 0.022 (inactive) | -0.012 (inactive) | -0.068 (inactive) | 0.041 (inactive) | 0.006 (inactive) | 0.008 (inactive) | 0.009 (inactive) | 0.03 (inactive)
6 | PGGT1B (UniProt P53609) | 0.024 (inactive) | 0.036 (inactive) | 0.114 (inactive) | 0.006 (inactive) | 0.049 (inactive) | -0.002 (inactive) | 0.021 (inactive) | -0.036 (inactive) | 0.054 (inactive) | 0.027 (inactive)
7 | PIKFYVE (UniProt Q9Y2I7) | -0.174 (inactive) | 0.111 (inactive) | 0.082 (inactive) | 0.082 (inactive) | -0.007 (inactive) | 0.075 (inactive) | 0.04 (inactive) | -0.014 (inactive) | 0.037 (inactive) | -0.108 (inactive)
8 | PPM1G (UniProt O15355) | 0.117 (inactive) | 0.118 (inactive) | 0.009 (inactive) | -0.017 (inactive) | 0.024 (inactive) | 0.035 (inactive) | -0.052 (inactive) | -0.022 (inactive) | -0.011 (inactive) | -0.065 (inactive)
9 | PTPN12 (UniProt Q05209) | 0.005 (inactive) | -0.007 (inactive) | -0.011 (inactive) | 0.004 (inactive) | 0.022 (inactive) | 0.101 (inactive) | -0.021 (inactive) | -0.036 (inactive) | -0.039 (inactive) | -0.05 (inactive)
10 | PCBP2 (UniProt F8VRH0) | -0.011 (inactive) | 0.07 (inactive) | 0.016 (inactive) | -0.099 (inactive) | -0.26 (inactive) | -0.153 (inactive) | – | -0.04 (inactive) | -0.13 (inactive) | 0.113 (inactive)
11 | PRKAB2 (UniProt O43741) | -0.054 (inactive) | 0.29 (inactive) | 0.103 (inactive) | 0.032 (inactive) | -0.022 (inactive) | -0.115 (inactive) | 0.203 (inactive) | 0.144 (inactive) | -0.218 (inactive) | 0.064 (inactive)
12 | POLR2M (UniProt Q6EEV4) | -0.044 (inactive) | 0.096 (inactive) | 0.242 (inactive) | 0.223 (inactive) | -0.006 (inactive) | -0.001 (inactive) | – | -0.048 (inactive) | -0.041 (inactive) | 0.024 (inactive)
13 | PPP1R12A (UniProt O14974) | 0.004 (inactive) | 0.044 (inactive) | 0.023 (inactive) | 0.023 (inactive) | -0.188 (inactive) | 0 (inactive) | 0.035 (inactive) | -0.067 (inactive) | -0.074 (inactive) | -0.485 (active)
14 | PPIL2 (UniProt Q13356) | 0.061 (inactive) | 0.072 (inactive) | 0.064 (inactive) | -0.033 (inactive) | 0.047 (inactive) | 0.004 (inactive) | 0.026 (inactive) | 0.067 (inactive) | -0.052 (inactive) | -0.079 (inactive)
15 | PITRM1 isoform 2 (UniProt Q5JRX3) | -0.004 (inactive) | -0.008 (inactive) | 0.012 (inactive) | 0.005 (inactive) | 0.118 (inactive) | 0.007 (inactive) | 0.041 (inactive) | 0.03 (inactive) | 0.023 (inactive) | 0.153 (inactive)
16 | PSMC6 (UniProt P62333) | -0.06 (inactive) | -0.074 (inactive) | -0.006 (inactive) | 0.011 (inactive) | -0.031 (inactive) | -0.037 (inactive) | 0.015 (inactive) | 0.014 (inactive) | 0.034 (inactive) | -0.008 (inactive)
17 | QKI (UniProt Q96PU8) | -0.011 (inactive) | 0.051 (inactive) | -0.008 (inactive) | 0.003 (inactive) | 0.028 (inactive) | 0.007 (inactive) | -0.002 (inactive) | -0.032 (inactive) | -0.025 (inactive) | -0.007 (inactive)
18 | POLR3D (UniProt P05423) | 0.068 (inactive) | -0.665 (active) | -0.087 (inactive) | -0.031 (inactive) | -0.733 (active) | -0.022 (inactive) | 0.076 (inactive) | -0.004 (inactive) | -0.005 (inactive) | 0.372 (inactive)
19 | PSMD7 (UniProt P51665) | -0.074 (inactive) | -0.1 (inactive) | -0.045 (inactive) | -0.023 (inactive) | -0.015 (inactive) | -0.072 (inactive) | 0.02 (inactive) | -0.009 (inactive) | 0.044 (inactive) | -0.01 (inactive)
20 | PMVK (UniProt Q15126) | 0.001 (inactive) | -0.518 (inactive) | 0.006 (inactive) | 0.042 (inactive) | 0.052 (inactive) | -0.045 (inactive) | – | -0.115 (inactive) | -0.006 (inactive) | 0.15 (inactive)
21 | PSPC1 (UniProt Q8WXF1) | -0.024 (inactive) | 0.014 (inactive) | -0.036 (inactive) | 0.043 (inactive) | -0.008 (inactive) | 0.004 (inactive) | -0.101 (inactive) | -0.141 (inactive) | -0.033 (inactive) | -0.061 (inactive)
22 | PTTG1IP (UniProt P53801) | -0.011 (inactive) | -0.06 (inactive) | -0.039 (inactive) | -0.001 (inactive) | 0.026 (inactive) | 0.033 (inactive) | – | -0.082 (inactive) | 0.037 (inactive) | 0.01 (inactive)
23 | PARP16 isoform 3 (UniProt Q8N5Y8) | 0.025 (inactive) | 0.049 (inactive) | -0.055 (inactive) | -0.018 (inactive) | -0.029 (inactive) | 0.102 (inactive) | – | -0.013 (inactive) | -0.026 (inactive) | 0.067 (inactive)
24 | PRMT8 (UniProt Q9NR22) | -0.008 (inactive) | 0.03 (inactive) | 0.159 (inactive) | -0.067 (inactive) | 0.099 (inactive) | -0.005 (inactive) | 0.122 (inactive) | 0.042 (inactive) | 0.012 (inactive) | 0.028 (inactive)
25 | PDE6D (UniProt O43924) | -0.094 (inactive) | 0.055 (inactive) | -0.082 (inactive) | -0.102 (inactive) | 0.078 (inactive) | 0.004 (inactive) | – | 0.115 (inactive) | 0.417 (inactive) | 0.028 (inactive)
26 | PRIM1 (UniProt P49642) | 0.005 (inactive) | 0.011 (inactive) | -0.044 (inactive) | 0.049 (inactive) | -0.005 (inactive) | 0.027 (inactive) | -0.09 (inactive) | 0.061 (inactive) | -0.033 (inactive) | -0.074 (inactive)
27 | PRKCE (UniProt Q02156) | -0.076 (inactive) | 0.107 (inactive) | 0.111 (inactive) | 0.057 (inactive) | 0.06 (inactive) | 0.057 (inactive) | – | 0.004 (inactive) | -0.019 (inactive) | -0.095 (inactive)

Source: the supplement of paper PMC10849652
